Laboratory results taken from PubChem BioAssay AID651903 (Broad Institute, 2012).
The campaign covered roughly 22,000 compounds. About 1,100 (5%) were called active. No stated cut-off is given here; in the data, active means activity score above about 55%; inconclusive means no clear call, values can overlap the other calls; inactive means below that. The sample as a whole holds a higher share of actives than the screen did.

assay: T. cruzi growth inside host cells – cell-based, plate reader, single point, set 2, primary screen (AID 651903); conditions: intracellular Trypanosoma cruzi in host cells, at 5.01 µM, hits give high values;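 further: parasites and compound incubated about four days before reading; 0% = median of neutral control wells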

Question: With C[C@H]1CN([C@@H](C)CO)C(=O)Cc2cc(NC(=O)Nc3ccc(F)cc3)ccc2O[C@H]1CN(C)S(=O)(=O)c1ccccc1 as the compound, how does the activity score (inhibition) read?
Answer: 10.9% (inactive)

Question: Which activity score (inhibition) does the source give for C[C@H]1CN([C@@H](C)CO)C(=O)c2cccc(NC(=O)c3cnccn3)c2O[C@@H]1CN(C)Cc1ccc(Oc2ccccc2)cc1 here?
Answer: 38.8% (inactive)

Question: With COc1ccc(CN(C)C[C@H]2Oc3ccc(NC(=O)Cc4ccccc4)cc3CC(=O)N([C@@H](C)CO)C[C@@H]2C)cc1 as the compound, how does the activity score (inhibition) read?
Answer: 71.7% (active)

Question: For COc1cccc(-c2cnc3c(c2)C(=O)N([C@H](C)CO)C[C@H](C)[C@H](CN(C)C(=O)NC(C)C)O3)c1, which activity score (inhibition) is on record?
Answer: 3.35% (inactive)

Question: Which activity score (inhibition) does the source give for COc1ccc(NC(=O)Nc2ccc3c(c2)CC(=O)N([C@@H](C)CO)C[C@@H](C)[C@@H](CN(C)Cc2ccc(C(F)(F)F)cc2)O3)cc1 here?
Answer: 76% (active)

Question: With CC(C)NC(=O)N(C)C[C@H]1Oc2ccc(NS(C)(=O)=O)cc2CC(=O)N([C@@H](C)CO)C[C@H]1C as the compound, how does the activity score (inhibition) read?
Answer: -20.6% (inactive)

Question: Which activity score (inhibition) does the source give for C[C@@H]1CN([C@@H](C)CO)C(=O)c2cccc(NC(=O)Nc3ccc4c(c3)OCO4)c2O[C@H]1CN(C)C(=O)Nc1cccc2ccccc12 here?
Answer: -8.82% (inactive)

Question: For C[C@H]1CN([C@@H](C)CO)C(=O)Cc2cc(NC(=O)Nc3ccc4c(c3)OCO4)ccc2O[C@H]1CN(C)Cc1ccc(C(=O)Nc2ccccc2N)cc1, which activity score (inhibition) is on record?
Answer: 62.8% (active)

Question: With COc1ccc(NC(=O)Nc2cccc3c2O[C@H](CN(C)Cc2ccncc2)[C@@H](C)CN([C@@H](C)CO)C3=O)cc1 as the compound, how does the activity score (inhibition) read?
Answer: 2.96% (inactive)

Question: For C[C@H]1CN([C@@H](C)CO)C(=O)Cc2cc(NS(=O)(=O)c3ccc(Cl)cc3)ccc2O[C@H]1CN(C)S(C)(=O)=O, which activity score (inhibition) is on record?
Answer: -19.4% (inactive)

Question: With COc1ccc(S(=O)(=O)N(C)C[C@H]2OCCCC[C@@H](C)Oc3ccc(NC(=O)c4ccncc4)cc3C(=O)N([C@H](C)CO)C[C@@H]2C)cc1 as the compound, how does the activity score (inhibition) read?
Answer: -7.48% (inactive)

Question: Which activity score (inhibition) does the source give for C[C@@H]1CN([C@H](C)CO)C(=O)c2cc(NC(=O)Cn3cnnn3)ccc2O[C@@H]1CN(C)Cc1ccc(C(F)(F)F)cc1 here?
Answer: -1.8% (inactive)

Question: Which activity score (inhibition) does the source give for COc1ccc(NC(=O)Nc2ccc3c(c2)CC(=O)N([C@H](C)CO)C[C@H](C)[C@H](CN(C)S(=O)(=O)c2ccccc2)O3)cc1 here?
Answer: -4.14% (inactive)

Question: For C[C@H](CO)N1C[C@H](C)[C@H](CN(C)Cc2ccc(-c3ccccc3)cc2)Oc2ccc(NC(=O)Nc3ccc(F)cc3)cc2CC1=O, which activity score (inhibition) is on record?
Answer: 58.8% (active)

Question: With C[C@@H]1CN([C@H](C)CO)C(=O)Cc2cc(NC(=O)Cc3ccccc3)ccc2O[C@H]1CN(C)Cc1ccc(Oc2ccccc2)cc1 as the compound, how does the activity score (inhibition) read?
Answer: 42.5% (inactive)

Question: With Cc1ccc(S(=O)(=O)N(C)C[C@@H]2Oc3ccc(NC(=O)Cc4ccccc4)cc3CC(=O)N([C@H](C)CO)C[C@H]2C)cc1 as the compound, how does the activity score (inhibition) read?
Answer: 4.53% (inactive)

Question: Which activity score (inhibition) does the source give for C[C@@H]1CN([C@@H](C)CO)C(=O)CCCn2cc(nn2)CO[C@@H]1CN(C)Cc1cccc(O)c1 here?
Answer: -17.1% (inactive)

Question: With C[C@@H]1CN([C@H](C)CO)C(=O)Cc2cc(NC(=O)Cc3ccccc3)ccc2O[C@@H]1CN(C)Cc1ccccc1 as the compound, how does the activity score (inhibition) read?
Answer: 5.2% (inactive)

Question: Which activity score (inhibition) does the source give for Cc1ccc(S(=O)(=O)N(C)C[C@@H]2Oc3ccc(NS(=O)(=O)c4c(C)noc4C)cc3CC(=O)N([C@H](C)CO)C[C@H]2C)cc1 here?
Answer: 4.67% (inactive)

Question: For CC(C)NC(=O)Nc1cccc2c1O[C@H](CN(C)CC1CCCCC1)[C@H](C)CN([C@H](C)CO)C2=O, which activity score (inhibition) is on record?
Answer: -12% (inactive)

Question: For C[C@H](CO)N1C[C@H](C)[C@H](CN(C)C(=O)Nc2ccc(C(F)(F)F)cc2)Oc2ccc(NC(=O)C3CC3)cc2C1=O, which activity score (inhibition) is on record?
Answer: -9.99% (inactive)

Question: With C[C@H]1CN([C@@H](C)CO)C(=O)CCCn2nncc2CO[C@H]1CN(C)Cc1cccc(C(=O)O)c1 as the compound, how does the activity score (inhibition) read?
Answer: -16.6% (inactive)

Question: Which activity score (inhibition) does the source give for C[C@@H]1CN([C@H](C)CO)C(=O)Cc2cc(NC(=O)Nc3cccc4ccccc34)ccc2O[C@@H]1CN(C)Cc1ccc(C(=O)O)cc1 here?
Answer: -16% (inactive)

Question: Which activity score (inhibition) does the source give for COc1ccc(CN(C)C[C@@H]2Oc3ccc(NC(=O)c4ccncc4)cc3CC(=O)N([C@H](C)CO)C[C@H]2C)cc1 here?
Answer: -3.55% (inactive)

Question: Which activity score (inhibition) does the source give for C[C@@H]1CN([C@H](C)CO)C(=O)c2cccc(NS(=O)(=O)c3ccc(F)cc3)c2O[C@@H]1CN(C)C(=O)Nc1ccc(C(F)(F)F)cc1 here?
Answer: 65.8% (active)

Question: With C[C@H](CO)N1C[C@H](C)[C@@H](CN(C)Cc2ccc(C(=O)Nc3ccccc3N)cc2)Oc2c(NC(=O)c3ccc(-c4nccs4)cc3)cccc2C1=O as the compound, how does the activity score (inhibition) read?
Answer: 64% (active)

Question: Which activity score (inhibition) does the source give for Cc1noc(C)c1S(=O)(=O)Nc1ccc2c(c1)C(=O)N([C@H](C)CO)C[C@H](C)[C@H](CN(C)S(=O)(=O)c1cn(C)cn1)OCCCC[C@@H](C)O2 here?
Answer: -39.1% (inactive)

Question: With C[C@H]1CN([C@@H](C)CO)C(=O)c2cccc(NC(=O)c3ccc(-c4nccs4)cc3)c2O[C@@H]1CN(C)C(=O)Nc1ccc(C(F)(F)F)cc1 as the compound, how does the activity score (inhibition) read?
Answer: -8.3% (inactive)

Question: For COc1ccc(CN(C)C[C@H]2Oc3c(NC(=O)NC4CCCCC4)cccc3C(=O)N([C@@H](C)CO)C[C@@H]2C)cc1, which activity score (inhibition) is on record?
Answer: -5.36% (inactive)

Question: With CNC[C@H]1Oc2c(NC(=O)C3CC3)cccc2C(=O)N([C@@H](C)CO)C[C@@H]1C as the compound, how does the activity score (inhibition) read?
Answer: -26.9% (inactive)

Question: With C[C@H](CO)N1C[C@H](C)[C@H](CN(C)C(=O)Nc2ccc(F)cc2)Oc2ncc(-c3cc4ccccc4o3)cc2C1=O as the compound, how does the activity score (inhibition) read?
Answer: 78.2% (active)

Question: With COc1ccc(CN(C)C[C@@H]2Oc3ccc(NS(=O)(=O)c4ccc(OC)cc4)cc3C(=O)N([C@H](C)CO)C[C@H]2C)cc1 as the compound, how does the activity score (inhibition) read?
Answer: 3.29% (inactive)

Question: Which activity score (inhibition) does the source give for Cc1ccc(S(=O)(=O)N(C)C[C@H]2OCCCC[C@@H](C)Oc3ccc(NS(C)(=O)=O)cc3C(=O)N([C@H](C)CO)C[C@@H]2C)cc1 here?
Answer: 4.35% (inactive)

Question: With C[C@H](CO)N1C[C@H](C)[C@@H](CN(C)S(C)(=O)=O)Oc2c(NC(=O)c3ccc(-c4nccs4)cc3)cccc2C1=O as the compound, how does the activity score (inhibition) read?
Answer: -3.29% (inactive)

Question: For C[C@H]1CN([C@@H](C)CO)C(=O)Cc2cc(NC(=O)C3CC3)ccc2O[C@@H]1CN(C)C(=O)NC1CCCCC1, which activity score (inhibition) is on record?
Answer: -11% (inactive)

Question: With C[C@H](CO)N1C[C@H](C)[C@@H](CN(C)S(=O)(=O)c2ccc(F)cc2)Oc2c(NC(=O)Nc3ccccc3)cccc2C1=O as the compound, how does the activity score (inhibition) read?
Answer: 14.1% (inactive)

Question: For C[C@@H]1CN([C@H](C)CO)C(=O)Cc2cc(NS(=O)(=O)c3ccc(Cl)cc3)ccc2O[C@@H]1CN(C)S(=O)(=O)c1ccc(Cl)cc1, which activity score (inhibition) is on record?
Answer: 67.3% (active)

Question: Which activity score (inhibition) does the source give for Cc1noc(C)c1NC(=O)Nc1ccc2c(c1)CC(=O)N([C@@H](C)CO)C[C@H](C)[C@@H](CN(C)CC1CCCCC1)O2 here?
Answer: 4.18% (inactive)

Question: With C[C@@H]1CN([C@H](C)CO)C(=O)c2cccc(NC(=O)c3cnccn3)c2O[C@@H]1CN(C)Cc1ccncc1 as the compound, how does the activity score (inhibition) read?
Answer: -11.1% (inactive)

Question: Which activity score (inhibition) does the source give for Cc1ccc(S(=O)(=O)N(C)C[C@H]2Oc3c(NC(=O)C4CC4)cccc3C(=O)N([C@@H](C)CO)C[C@@H]2C)cc1 here?
Answer: 0.737% (inactive)

Question: For CNC[C@@H]1Oc2c(NC(=O)Nc3ccc(OC)cc3)cccc2C(=O)N([C@@H](C)CO)C[C@@H]1C, which activity score (inhibition) is on record?
Answer: -23.4% (inactive)

Question: With C[C@@H]1CN([C@H](C)CO)C(=O)c2cccc(NC(=O)C3CC3)c2O[C@@H]1CN(C)C(=O)Nc1ccccc1 as the compound, how does the activity score (inhibition) read?
Answer: -22.6% (inactive)

Question: Which activity score (inhibition) does the source give for COc1ccc(S(=O)(=O)Nc2cccc3c2O[C@H](CN(C)S(=O)(=O)c2ccc(OC)cc2)[C@@H](C)CN([C@H](C)CO)C3=O)cc1 here?
Answer: 8.53% (inactive)

Question: For C[C@H]1CN([C@@H](C)CO)C(=O)CCCn2nncc2CO[C@@H]1CN(C)S(=O)(=O)c1ccccc1C#N, which activity score (inhibition) is on record?
Answer: -9.5% (inactive)

Question: Which activity score (inhibition) does the source give for C[C@H]1CN([C@@H](C)CO)C(=O)c2cccc(NS(=O)(=O)c3ccccc3)c2O[C@@H]1CN(C)C(=O)Nc1ccc(C(F)(F)F)cc1 here?
Answer: 34.3% (inactive)

Question: For C[C@@H]1CN([C@@H](C)CO)C(=O)Cc2cc(NC(=O)Nc3ccccc3)ccc2O[C@@H]1CN(C)S(=O)(=O)c1ccc(F)cc1, which activity score (inhibition) is on record?
Answer: 5.25% (inactive)

Question: Which activity score (inhibition) does the source give for C[C@@H]1CN([C@@H](C)CO)C(=O)c2cc(NC(=O)Nc3ccccc3)ccc2O[C@H]1CN(C)C(=O)Nc1ccc(F)cc1 here?
Answer: -1.8% (inactive)

Question: For C[C@@H]1CCCCO[C@H](CN(C)C(=O)c2ccccc2)[C@@H](C)CN([C@H](C)CO)C(=O)c2cc(NC(=O)c3ccccc3)ccc2O1, which activity score (inhibition) is on record?
Answer: -16.9% (inactive)

Question: With C[C@@H]1CN([C@@H](C)CO)C(=O)c2cccc(NC(=O)Nc3ccc(C(F)(F)F)cc3)c2O[C@@H]1CN(C)S(=O)(=O)c1ccc(F)cc1 as the compound, how does the activity score (inhibition) read?
Answer: 71.6% (active)

Question: With C[C@@H]1CN([C@H](C)CO)C(=O)Cc2cc(NC(=O)CCCN(C)C)ccc2O[C@@H]1CN(C)Cc1ccc(Oc2ccccc2)cc1 as the compound, how does the activity score (inhibition) read?
Answer: -28.8% (inactive)

Question: For C[C@@H]1CN([C@H](C)CO)C(=O)Cc2cc(N(C)C)ccc2O[C@@H]1CN(C)Cc1ccccc1, which activity score (inhibition) is on record?
Answer: -5.53% (inactive)

Question: With O=C(O)CCCCCCC(=O)NN=C1CCCCCC1 as the compound, how does the activity score (inhibition) read?
Answer: -26.3% (inactive)

Question: With C[C@@H]1CN([C@H](C)CO)C(=O)c2cccc(NC(=O)NC3CCCCC3)c2O[C@H]1CN(C)Cc1ccc(C(F)(F)F)cc1 as the compound, how does the activity score (inhibition) read?
Answer: 85.3% (active)

Question: Which activity score (inhibition) does the source give for C[C@H](CO)N1C[C@H](C)[C@H](CN(C)CC2CCCCC2)Oc2ccc(NC(=O)CCN3CCOCC3)cc2CC1=O here?
Answer: -39.1% (inactive)

Question: With Cc1noc(C)c1NC(=O)Nc1ccc2c(c1)CC(=O)N([C@H](C)CO)C[C@@H](C)[C@@H](CN(C)Cc1ccc(C(F)(F)F)cc1)O2 as the compound, how does the activity score (inhibition) read?
Answer: -9.04% (inactive)

Question: With Cc1ccc(S(=O)(=O)N(C)C[C@H]2Oc3ccc(NC(=O)Nc4cccc5ccccc45)cc3CC(=O)N([C@H](C)CO)C[C@H]2C)cc1 as the compound, how does the activity score (inhibition) read?
Answer: 60.6% (active)
